According to PubChem BioAssay (NCI):
Compounds without any hit were thinned out: in the full panel of roughly 83,000, 20% have a hit.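 The test compound was applied at a single concentration to cells in 96-well plates for 48 hours, and percent growth was recorded.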 Values without a mark were called inactive. Activity calls are given as the source filed them. The calls were made as follows: active = growth percent below 10; inactive = the rest.

Key:
Test in all cases: NCI-60 one-dose screen, 48 h (100 = growth as untreated, 0 = no growth, -100 = all killed)
Conditions in all cases: 10 µM unless noted
SR leukemia = test system: SR leukemia
OVCAR-8 ovarian = test system: OVCAR-8 ovarian
OVCAR-4 ovarian = test system: OVCAR-4 ovarian
SK-OV-3 ovarian = test system: SK-OV-3 ovarian
IGROV1 ovarian = test system: IGROV1 ovarian
OVCAR-3 ovarian = test system: OVCAR-3 ovarian
HS 578T breast = test system: HS 578T breast
NCI/ADR-RES ovarian = test system: NCI/ADR-RES ovarian
T-47D breast = test system: T-47D breast
BT-549 breast = test system: BT-549 breast
MDA-MB-435 melanoma = test system: MDA-MB-435 melanoma
SW-620 colon = test system: SW-620 colon
MCF7 breast = test system: MCF7 breast
HCT-116 colon = test system: HCT-116 colon
HCC-2998 colon = test system: HCC-2998 colon
KM12 colon = test system: KM12 colon
RPMI-8226 leukemia = test system: RPMI-8226 leukemia
OVCAR-5 ovarian = test system: OVCAR-5 ovarian

| Compound | growth (SR leukemia) | growth (OVCAR-8 ovarian) | growth (OVCAR-4 ovarian) | growth (SK-OV-3 ovarian) | growth (IGROV1 ovarian) | growth (OVCAR-3 ovarian) | growth (HS 578T breast) | growth (NCI/ADR-RES ovarian) | growth (T-47D breast) | growth (BT-549 breast) | growth (MDA-MB-435 melanoma) | growth (SW-620 colon) | growth (MCF7 breast) | growth (HCT-116 colon) | growth (HCC-2998 colon) | growth (KM12 colon) | growth (RPMI-8226 leukemia) | growth (OVCAR-5 ovarian) |
| --- | --- | --- | --- | --- | --- | --- | --- | --- | --- | --- | --- | --- | --- | --- | --- | --- | --- | --- |
| NCCCNc1nc2ccccc2c2c(=O)c3cc(OC(F)(F)F)ccc3sc12 | -31.1% (active) | -0.0816% (active) | -58.3% (active) | 89.9% | 35.4% | -73.3% (active) | 1.28% (active) | -29% (active) | -9.69% (active) | 93.1% | -79.2% (active) | -75.8% (active) | -70.1% (active) | -83.4% (active) | -88.1% (active) | -89.3% (active) |  |  |
| Cc1nn(-c2ccccc2)c(-n2ccnc2)c1/C=N/Nc1nc(-c2ccc(Cl)c(Cl)c2)cs1 | 41.2% | 20% | -22.1% (active) | 89.5% | 60.9% | -69.4% (active) | 42% | -9.8% (active) | 28.7% | 71.5% | 66.2% | 30.6% | 17.1% | 0.896% (active) | 63.5% | 66.7% |  |  |
| c1cc(-c2nnc(SSc3ncnc4nc[nH]c34)o2)ccn1 |  | 20.4% | 63.3% | 32.8% | 48.2% | 31.1% | 66% | 27.3% | 42.3% | 51.7% | 16% | 34.6% | 23% | 16.6% | 10.3% |  | 16.1% | 39.7% |
| COc1ccc2c(c1)c(-c1nn3cc(-c4cccs4)nc3s1)cn2C |  | 85.3% | 70.6% | 84.8% | 52.9% | 96.4% | 45.1% | 80.3% | 43.6% | 101% | 87.6% | 82.3% | 60.4% | 82.8% | 98.9% | 70.4% | 68.8% | 66.5% |
| COc1ccc(OC)c(/C=C/C(=O)N/N=C/c2ccc(Cl)cc2)c1 |  | 21% | 40.2% | -4.93% (active) | 17.9% | -43.4% (active) | -1.72% (active) | 3.82% (active) | 29.5% | 63.5% | -32.4% (active) | 19.9% | 8.93% (active) | 5.72% (active) | 2.34% (active) |  | 21.3% | 28.4% |
| O=c1ccc(N=Nc2ccc([N+](=O)[O-])cc2)ccc1O |  | 9.9% (active) | 29.6% | 78.6% | 21.4% | 8.96% (active) | 34.8% | -1.1% (active) | 16.8% | 97.3% | 21.8% | 15.4% | 7.16% (active) | 32.3% | 22.3% |  | 22.4% | 48.5% |
| COc1ccc(C(=O)/C=C/c2sc(Cl)nc2Cl)cc1 |  | 22.9% | 42.2% | 39% | 11.1% | -3.81% (active) | 58.5% | 1.37% (active) | 59% | -4.31% (active) | 15.7% | 18.6% | -7.05% (active) | 17.7% | -36% (active) | 39% | -25.4% (active) | 47.1% |
| CN1CCN(c2ccc(-c3ccc4ncc(C#N)c(Nc5ccc(F)c(Cl)c5)c4c3)cc2)CC1 |  | 47.9% | 46.8% | 27% | 11.4% | 59.8% | 43.3% | 50.5% | 60.7% | 63.3% | 21.6% | 21.5% | 51.4% | 18.2% | 48.6% | 57.2% | 4.87% (active) | 57.6% |
| O=C(CSc1nc2ccccc2[nH]1)Nc1cccc(Cl)c1 |  | 106% | 95.7% | 97.9% | 96.2% | 102% | 91.9% | 103% | 83.4% | 103% | 102% | 95.7% | 102% | -54.9% (active) | 103% |  | 102% | 98.7% |
| Nc1nc(Cl)cc(=O)n1Cc1ccccc1 |  | 92.1% | 97.1% | 103% | 115% | 103% | 135% | 91.9% | 83.4% | 102% | 92.6% | 105% | 98.1% | 95.2% | 89.4% |  | 100% | 91% |
| CCCCCCCCCCCCCCCCCCOc1ccc(CC(=O)OCC[N+](C)(C)C)cc1 |  | 107% | 97.3% | 107% | 91% | 115% | 99.6% | 99.3% | 99.5% | 95.8% | 100% | 99.9% | 95.8% | 93% | 95.4% | 96.8% | 91.7% | 96.8% |
| Fc1cc(-c2nnc3n2NC(=Nc2ccc(Cl)cc2)CS3)c(Cl)cc1Cl |  | 94.9% | 89.9% | 89.8% | 57.2% | 91.6% | 89.3% | 88.3% | 79.2% | 94.7% | 64.2% | 95.7% | 86.9% | 91.3% | 75.3% |  | 66.9% | 80.3% |
| c1ccc2c(-c3nc(-c4c[nH]c5ccncc45)cs3)c[nH]c2c1 |  | 60.2% | 59.5% | 73.3% | 54.2% | 72.3% | 72.3% | 72.7% | 58.8% | 77.3% | -79.8% (active) | -63% (active) | 20.5% | -15.3% (active) | -34.4% (active) | 34% | 10.9% | 70.8% |
| CCOc1c(B(O)O)cccc1-c1nc2ccc3[nH]ncc3c2c2c1CCCC2 |  | 65% | 93.3% | 72% | 77.6% | 113% | 34.5% | 62.7% | 75.5% | 25.1% | 90.1% | 38.3% | 59.4% | 34.8% | 51% | 32.2% | 39.5% | 74.7% |
| CCC12CCC[N+]3([O-])CCC4(C(=Nc5ccccc54)C(O)(C(=O)OC)C1)C23 (stereo not drawn) |  | 102% | 106% | 103% | 138% | 106% | 92.7% | 103% | 94.8% | 102% | 112% | 95.4% | 116% | 94.5% | 97.8% | 99.6% | 99.9% | 93.6% |
| CCCCCCN(CCCCCC)c1ccc(/C=C2/SC(=O)NC2=O)c(C)c1 |  | 80.6% | 69.6% | 96.5% | 83.6% | 86.7% | 86.8% | 86.7% | 77.2% | 98.3% | 82.1% | 88.6% | 79.2% | 63.7% | 67.4% | 80.3% | 65.5% | 109% |
| C#Cc1cccc(NC(=O)c2ccc(NC(=O)C=C)cc2)c1 |  | 75.9% [8.25 µM] | 88.9% [8.25 µM] | 97% [8.25 µM] | 70.9% [8.25 µM] | 70.5% [8.25 µM] | 94.2% [8.25 µM] | 73.9% [8.25 µM] | 55.6% [8.25 µM] | 77% [8.25 µM] | 65.5% [8.25 µM] | 77.9% [8.25 µM] | 59% [8.25 µM] | 57.4% [8.25 µM] | 101% [8.25 µM] | 96.7% [8.25 µM] | 60.2% [8.25 µM] | 86.7% [8.25 µM] |
| CCCCNc1nc(NN2C(=O)c3cccc4cccc(c34)C2=O)nc(-n2cnc3ccccc32)n1 |  | 93.3% | 67.7% | 99.3% | 80.4% | 86.3% | 81.9% | 91.5% | 74.7% | 98.8% | 99.2% | 109% | 72.6% | 88.3% | 105% | 25.4% | 86.9% | 83.8% |
